Screening data deposited in PubChem by The Scripps Research Institute Molecular Screening Center.
The list is not random: actives were taken first. Their share in the collection is about 1.8%.
LYPLA2 inh = counter-screen for PME1 inhibitors: inhibitors of human LYPLA2. recombinant LYPLA2, FP-Rh probe fluorescence polarization. inhibition, % at 5.9 µM. 0.38% of 320,000 active. AID 2177;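 active means inhibition above the screen-wide mean plus 3 SD, limit set per campaign, cut at about 26% in these data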
Target sequence (O95372 whole entry, looked up): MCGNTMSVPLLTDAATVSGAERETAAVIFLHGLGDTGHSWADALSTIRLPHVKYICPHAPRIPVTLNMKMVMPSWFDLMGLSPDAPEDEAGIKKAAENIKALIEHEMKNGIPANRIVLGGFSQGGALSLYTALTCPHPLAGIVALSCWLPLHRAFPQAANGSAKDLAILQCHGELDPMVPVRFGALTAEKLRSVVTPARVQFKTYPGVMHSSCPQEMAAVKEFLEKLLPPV
PP5 inh = PP5 (human) phosphatase inhibition | 0.18% of 320,000 active | P53041 | purified PP5c, OMFP substrate fluorescence | AID 1987 | inhibition, % at 6.7 µM;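 active means inhibition above the campaign's mean inhibition across all tested compounds plus 3 SD, cut at about 9.5% in these data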
PP1 inh = blocks human PP1-alpha phosphatase, a PP5 counter-screen; purified PP1alpha, OMFP fluorescence; 0.9% of 320,000 active; inhibition, % at 6.7 µM; P62136; AID 2235;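 active means inhibition above the mean inhibition of all tested compounds plus 3 SD, computed separately for each screening campaign, cut at about 15% in these data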
LYPLA1 counter = LYPLA1 (human) inhibition in PME1 counter-screen | O75608 | recombinant LYPLA1, FP-Rh probe fluorescence polarization | inhibition, % at 5.9 µM | 0.16% of 320,000 active;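 active means inhibition above the mean of all tested compounds plus 3 SD, set per campaign, cut at about 14% in these data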;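 further: inhibitors block serine hydrolase probe labeling of LYPLA1 so polarization falls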
PME-1 inh = blocks human protein phosphatase methylesterase 1. recombinant PME-1, FP-Rh probe fluorescence polarization. inhibition, % at 5.9 µM. 0.53% of 320,000 active. AID 2130;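 active means inhibition above the campaign mean of all compounds plus 3 SD, cut at about 26% in these data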;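 further: competitive labeling of PME-1 active site by serine hydrolase directed probe; inhibitors block probe labeling so polarization falls and inhibition rises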
Target sequence (Q9Y570 whole entry, looked up): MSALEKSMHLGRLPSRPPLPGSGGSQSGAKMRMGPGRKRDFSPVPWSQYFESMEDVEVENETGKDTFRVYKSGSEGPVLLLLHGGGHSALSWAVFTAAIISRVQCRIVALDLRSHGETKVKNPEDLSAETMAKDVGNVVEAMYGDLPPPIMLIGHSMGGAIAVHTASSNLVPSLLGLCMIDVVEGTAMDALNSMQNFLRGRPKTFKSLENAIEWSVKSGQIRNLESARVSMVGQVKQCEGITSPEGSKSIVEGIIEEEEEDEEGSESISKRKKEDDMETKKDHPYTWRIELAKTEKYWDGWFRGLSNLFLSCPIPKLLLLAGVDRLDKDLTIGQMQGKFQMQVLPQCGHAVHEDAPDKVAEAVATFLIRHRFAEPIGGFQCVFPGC
Fam108B counter = blocks mouse Fam108B hydrolase in RBBP9 counter-screen | inhibition, % at 9.51 µM | AID 1947 | 0.33% of 300,000 active | recombinant Fam108B, FP-Rh probe fluorescence polarization;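 active means inhibition above the screen mean inhibition plus 3 SD, computed separately per campaign, cut at about 18% in these data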;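 further: inhibitors lower polarization as less probe binds the enzyme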
LYPLA2 confirm = LYPLA2 (human) inhibition, confirmation counter-screen. shares compounds with LYPLA2 inh. inhibition, % at 5.9 µM. 72% of 1,100 active. recombinant LYPLA2, FP-Rh probe fluorescence polarization. AID 2232;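 active means mean inhibition across replicates above the hit cutoff set in the primary screen, cut at about 26% in these data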;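 further: blocked labeling of the enzyme by serine hydrolase FP-Rh probe lowers polarization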
LYPLA2 gel ABPP = inhibitors of human LYPLA2. shares compounds with LYPLA2 inh. rhLYPLA2 in mouse brain proteome, gel ABPP FP-Rh. inhibition, % at 20 µM. 30% of 150 active. AID 652029;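 active means inhibition of LYPLA2 enzyme probe labeling above about 50%, limit read from the data; inactive means inhibition below that limit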;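 further: loss of FP-Rh probe labeling of the LYPLA2 gel band measured as band density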
Hits are given with their value; - = inactive; . = not tested or not shown.

SMILES	LYPLA2 inh	PP5 inh	PP1 inh	LYPLA1 counter	PME-1 inh	Fam108B counter	LYPLA2 confirm	others
COc1ccc(-c2ccc(=O)n(Cc3ccc([N+](=O)[O-])cc3)n2)cc1	29	-	-	-	-	-	30
O=C(NCCS(=O)(=O)N1CCN(c2cccc(Cl)c2)CC1)c1ccc2c(c1)OCO2	47	-	-	-	-	-	56	LYPLA2 gel ABPP=-
O=C(NCc1ccccn1)c1ccc(OC2CCN(Cc3cccs3)CC2)cc1	28	-	-	-	-	-	-
COc1ccc(CCNC(=O)COc2ccc(-c3ccc(C)cc3)cc2)cc1OC	45	-	-	-	-	-	40
CCCCC1CCC(C(=O)N(CC(C)C)c2c(N)n(Cc3ccccc3)c(=O)[nH]c2=O)CC1 (stereo unspecified)	-	-	-	-	-	-	.
COc1ccccc1Nc1ncc(C(=O)N2CCN(Cc3ccc(OC)c(OC)c3OC)CC2)c2ccccc12	46	-	-	-	-	-	-
COc1ccc(CC(=O)Nc2cccc(-c3nnc(-c4ccc(C)cc4)o3)c2)cc1OC	31	-	-	-	-	-	-
O=C(CSc1ccccc1)N1CCCC(N2CCN(c3ccccc3)CC2)C1 (stereo unspecified)	-	-	-	-	-	-	.
Cc1ccc(-n2c(Cl)c(Cl)nc(Cl)c2=O)cc1	-	-	-	-	-	-	.
CC(=O)c1ccc(N2CCN(C(=O)Nc3ccc(C(C)C)cc3)CC2)cc1	47.8	-	-	-	-	-	41.7
C#CCOCCOCCOCCNc1nc(N2CCN(C(=O)[C@H](CCC(=O)O)n3cc(C(N)Cc4ccc(O)cc4)nn3)CC2)nc(N2CCN(C(=O)[C@H](Cc3cc4ccccc4[nH]3)n3cc(C(N)CC(C)C)nn3)CC2)n1 (stereo partly specified)	-	-	-	-	-	-	.
COc1ccccc1NC(=O)/C(=C\c1cccnc1)NC(=O)c1ccc(C)cc1	-	-	-	-	-	-	.
COC(=O)c1ccc(CNCC(O)COc2ccc(-c3ccccc3)cc2)cc1 (stereo unspecified)	-	-	-	-	-	-	.
CCCC(=O)Nc1ccc(N2CCN(C(=O)c3cc4ccccc4o3)CC2)cc1	45	-	-	-	-	-	50
O=C(COC(=O)c1cnccn1)c1ccc(C2CCCCC2)cc1	31	-	-	-	-	-	30
O=C1C=C(/C=C/c2ccccc2)C[C@@H](c2ccc3c(c2)OCO3)C1	-	-	-	-	-	.	.
O=C(NNc1ccccc1[N+](=O)[O-])Nc1ccccc1	28	-	-	-	-	-	-
CCCCCOc1ccc(/C=C/c2c([N+](=O)[O-])c(=O)n(C)c(=O)n2C)cc1	69	-	-	-	-	-	53	LYPLA2 gel ABPP=-
CC(=O)c1ccc(OCC(=O)OCC(=O)Nc2sccc2C(N)=O)cc1	-	-	-	-	-	.	.
CCc1ccccc1N1CC(C(=O)Nc2cc(S(=O)(=O)N3CCCC3)ccc2Cl)CC1=O (stereo unspecified)	-	-	-	-	-	.	.
O=C(Nc1ccc(Cc2ccncc2)cc1)c1cccc([N+](=O)[O-])c1	-	-	-	-	-	-	.
Cc1cc(C(=O)N/N=C/C=C/c2ccccc2)n[nH]1	-	-	-	-	-	-	.
NS(=O)(=O)Oc1ccccc1	-	-	-	-	-	-	.
O=C(NCCc1ccc(Cl)cc1)C1COc2ccccc2O1 (stereo unspecified)	-	-	-	-	-	-	.
CC(Sc1nnc(-c2ccccc2F)n1C)C(=O)NC1CCCCC1 (stereo unspecified)	-	-	-	-	-	.	.
SMILES	LYPLA2 inh	PP5 inh	PP1 inh	LYPLA1 counter	PME-1 inh	Fam108B counter	LYPLA2 confirm	others
CCn1cc(C(=O)N2CCCC(N3CCN(c4cccc(C(F)(F)F)c4)CC3)C2)cn1 (stereo unspecified)	32	-	-	-	-	-	-
CCOc1ccccc1C(=O)NCC(=O)N1CCN(Cc2ccc3c(c2)OCO3)CC1	61.6	-	-	-	-	.	56.9	LYPLA2 gel ABPP=-
Nc1ccccc1C(=O)NCCCN1CCN(c2cccc(Cl)c2)CC1	30	-	-	-	-	-	40
CCC(=O)C1CCCN(C(=O)c2ccc3nc(-c4cccc(OC)c4)oc3c2)C1 (stereo unspecified)	29	-	-	-	-	-	40
CC(C)(C)c1ccc(C(=O)N2CCC(NC(=O)c3ccccc3)CC2)cc1	39	-	-	-	-	-	37
COc1ccc(CCNC(=O)C2CCCN(S(C)(=O)=O)C2)cc1 (stereo unspecified)	-	-	-	-	-	-	.
Cc1cccc(C)c1NC(=O)CNC(=O)Cn1nc(C)c(C)c(C#N)c1=O	-	-	-	-	-	-	.
Cc1onc(-c2ccccc2)c1C(=O)OCc1nnc(-c2ccc([N+](=O)[O-])cc2)o1	28	-	-	-	-	.	28
COc1ccc2c(Cn3cnc4cc([N+](=O)[O-])ccc4c3=O)cc(=O)oc2c1	31	-	-	-	-	-	-
O=C(CN1C(=O)NC2(CCCC2)C1=O)Nc1ccc(S(=O)(=O)N2CCOCC2)cc1	30	-	-	-	-	-	-
CCn1cc(/C=C(\NC(=O)c2ccccc2)C(=O)NCCCN2CCOCC2)c2ccccc21	-	-	-	-	-	-	.
CCOc1ccc(Nc2nc(-c3cccnc3)cs2)cc1	-	-	-	-	-	-	.
Cc1ccc(C(=O)N2CCCC(N3CCN(c4cccc(C(F)(F)F)c4)CC3)C2)s1 (stereo unspecified)	42	-	-	-	-	-	39
O=C(NCCCN1CCN(c2cccc(Cl)c2)CC1)c1cccc(N2CCCC2=O)c1	27	-	-	-	-	-	33
CC(=O)Nc1cccc(C(=O)OCC(=O)NNC(=O)c2ccc([N+](=O)[O-])cc2)c1	-	-	-	-	-	-	.
COc1cccc(C(=S)N2CCCC2)c1OC	-	-	-	-	-	-	.
CCCCn1c(N)c(N(CCOC)C(=O)c2ccc(N3CCCC3)c([N+](=O)[O-])c2)c(=O)[nH]c1=O	-	-	-	-	-	-	.
Cn1c(=O)c2c(ncn2CC(=O)N2CCN(c3ccc([N+](=O)[O-])cc3)CC2)n(C)c1=O	40	-	-	-	-	-	43
Cc1ccc(NC(=O)CCC(=O)OCC(=O)c2ccc(Oc3ccc([N+](=O)[O-])cc3)cc2)c(C)c1	29	-	-	-	-	-	26
Cn1c2c(c(=O)n(C)c1=O)C(C(F)(F)F)(C(F)(F)F)N=C(c1ccc(Cl)cc1)N2	55.9	-	-	-	-	-	-
CC(=O)N1CCCC(N2CCN(c3cccc(C(F)(F)F)c3)CC2)C1 (stereo unspecified)	-	-	-	-	-	-	.
Cc1ccc(NC(=O)c2cccc(Oc3ccc([N+](=O)[O-])cc3)c2)c(C(=O)O)c1	26	-	-	-	-	-	38
O=C(COC(=O)COc1ccccc1)NCCC1=CCCCC1	-	-	-	-	-	.	.
